Screening data (PubChem)
FLuc modulator: qHTS profiling assay for firefly luciferase inhibitor/activator using purifed enzyme and Km concentrations of substrates (counterscreen for miR-21 project); Luciferin 4-monooxygenase (Photinus pyralis), P08659; purified FLuc, Km substrates, luminescence inhibition; Potency, µM (top dose mostly 57.5 µM), actives largely listed as inhibitors; hit rate 6.9% among 360,000; AID 588342, 2011; note: nearly all actives have a fitted effect of over 55% in size
Target sequence (P08659 whole entry, looked up): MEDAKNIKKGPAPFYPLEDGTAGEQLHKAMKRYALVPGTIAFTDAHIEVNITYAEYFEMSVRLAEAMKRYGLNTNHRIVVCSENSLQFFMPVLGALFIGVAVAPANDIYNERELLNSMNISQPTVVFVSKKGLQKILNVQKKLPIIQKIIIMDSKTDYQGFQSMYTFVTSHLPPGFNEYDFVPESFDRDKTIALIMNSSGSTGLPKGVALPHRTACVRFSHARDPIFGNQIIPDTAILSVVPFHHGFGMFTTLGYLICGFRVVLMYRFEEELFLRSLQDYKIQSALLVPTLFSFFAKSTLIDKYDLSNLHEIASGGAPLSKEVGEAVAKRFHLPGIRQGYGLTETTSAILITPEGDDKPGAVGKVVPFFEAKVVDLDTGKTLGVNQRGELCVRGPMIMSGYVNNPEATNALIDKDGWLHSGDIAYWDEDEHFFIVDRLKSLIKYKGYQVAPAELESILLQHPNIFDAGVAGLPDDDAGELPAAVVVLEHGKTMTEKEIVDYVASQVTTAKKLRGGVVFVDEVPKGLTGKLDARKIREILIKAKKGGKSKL
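Biochemical qHTS of compounds, final roughly 60 µM downward over six points, against 10 nM purified firefly luciferase using Km concentrations of substrates (10 uM D-luciferin, 10 uM ATP) in Tris acetate pH 7.5 buffer; luminescence output.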
ELG1 genotox: qHTS screen for small molecules that induce genotoxicity in human embryonic kidney (HEK293T) cells expressing luciferase-tagged ELG1; HEK293T ELG1-luciferase reporter, luminescence, 16 h; Potency, µM (titrated, usually from 46 µM), hits mostly activators; hit rate 1.3% among 330,000; AID 504466, 2011; note: nearly all actives have a fitted effect of over 60% in size
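Step 1: seed 2,000 HEK293T ELG1-luciferase cells per well. Step 2: add compound or DMSO, incubate 16 hr at 37 °C. Step 3: ONE-Glo, 30 min at room temperature, read luminescence.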
p53 reactivator: qHTS assay for re-activators of p53 using a Luc reporter; Potency, µM (top dose mostly 92.2 µM), hits mostly activators; hit rate 0.063% among 320,000; H1299 p53-A138V BP100-luciferase reporter, luminescence, 24 h; AID 504706, 2011; note: nearly all actives have a fitted effect of over 45% in size
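p53-null H1299 cells stably carrying temperature-sensitive p53-A138V and a BP100-luciferase reporter were pinned with compounds (4-point, 1:5 series) and held 24 hrs at 37 deg C. Luminescence was read 10 min after detection reagent.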
Rab9 promoter act: qHTS Assay for Rab9 Promoter Activators; AID 485297, 2010; Huh7 Rab9 promoter-luciferase reporter, luminescence, 24 h; Potency, µM (series often up to 9.22 µM), usual class: activators; hit rate 2.8% among 320,000; note: nearly all actives have a fitted effect of over 60% in size
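Luminescence from Amplite-detected luciferase (10 minutes, ambient) reports Rab9 promoter activation. Before that, stable Rab9-luciferase Huh7 cells (1500/well, reduced-serum OP-MEM I plus 10% FBS) were exposed to compound for 24 hours at 37C.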
SMN2 splice up: qHTS Assay for Enhancers of SMN2 Splice Variant Expression; HEK293 SMN2-luciferase splicing reporter, luminescence, 30-36 h; Potency, µM (series often up to 46.1 µM), actives largely listed as activators; hit rate 2.8% among 210,000; AID 1458, 2008; note: nearly all actives have a fitted effect of over 55% in size
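qHTS luciferase splicing reporter: luminescence rises when SMN2 exon 7 is included in transfected HEK293 cells. Compound exposure lasted 30-36 h at 37C, with 4.5 mM final sodium butyrate as control, followed by a ONE-Glo read.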
NPC1 prom act: qHTS Assay for NPC1 Promoter Activators. AID 485313, 2010. Potency, µM (titrated, usually from 9.22 µM), usual class: activators. Huh7 NPC1 promoter luciferase reporter, 24 h. hit rate 2.4% among 320,000; note: nearly all actives have a fitted effect of over 60% in size
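Compounds in DMSO were transferred onto Huh7 NPC1-luciferase reporter cells pre-incubated 2 h; after 24 h at 37 °C, Amplite reagent was dispensed and luminescence recorded 10 min later.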
Hits are given with their value; i = inactive; ? = inconclusive; nt = not tested or not shown; [ ] = remark or other dose. An excerpt weighted towards active compounds, which were near 7.4% of everything screened. Calls come from the whole dose curve; as a rule, active = well fitted curve in the direction sought with a large enough effect; inconclusive = small, poorly fitted or top-dose-only effect, or another doubt; inactive = no such curve, though single readings can be large; an effect the other way counts as inactive or inconclusive.

SMILES	FLuc modulator	ELG1 genotox	p53 reactivator	Rab9 promoter act	SMN2 splice up	NPC1 prom act
COc1ccc(/C(C)=N/Nc2nc3ccccc3nc2C)cc1OC	3.01µM	i	i	i	nt	i
COc1cccc(NC(=O)c2ccc(OC(F)(F)F)cc2)c1	2.4µM	?	?	1.8µM	nt	4µM
COc1c(O)cc2c(c1O)C1OC(CO)C(O)C(O)C1OC2=O (stereo not given)	i	i	i	i	nt	i
C[N+]1=C(/C=C/Nc2ccccc2Cl)C(C)(C)c2ccccc21	?	i	i	i	i[1.84 µM]	i
O=C(O)c1ccccc1Cl	nt	nt	nt	nt	i	nt
CCCCC(=O)Nc1nc(C)c(C(C)=O)s1	i	i	i	i	i	i
COc1ccc(-c2nn(-c3ccccc3)cc2C(=O)Nc2nccs2)cc1	i	i	i	i	i	i
Cc1oc(-c2ccc(C(=O)NCc3ccccc3Cl)cc2)nc1CN1CCc2ccccc21	i	nt	nt	nt	nt	nt
CC(=O)N1N=C(c2ccccc2)CC1c1ccc(F)cc1 (stereo not given)	i	i	i	i	nt	i
Oc1ccc(/C=N\Nc2cc(N3CCOCC3)nc(N3CCOCC3)n2)c(O)c1	?	i	i	i	i	i
Cc1cc(C)nc(N/N=C/c2ccccc2OCc2ccc(Br)cc2)n1	?	i	?	i	13µM	i
O=C(c1cc(-c2cccc(Cl)c2)nc2ccccc12)N1CCN(c2ccccn2)CC1	19µM	i	i	i	nt	i
CCOC(=O)c1ccccc1NC(=O)COC(=O)CSc1ccccc1	i	i	?	i	nt	i
COc1ccc(NC(=O)c2cc3ccccc3o2)cn1	13µM	?	nt	2.5µM	nt	2.8µM
NC(=O)c1cn(-c2ccccc2)nc1-c1cccnc1	i	i	i	i	i	i
COc1ccc(NC(=O)C2=C(C)Nc3c(C(=O)Nc4ccc(C)cc4)cnn3C2c2cccc(Cl)c2)cc1 (stereo not given)	i	nt	nt	nt	nt	nt
Cc1cc(C(=O)CN2C(=O)C3CC=CCC3C2=O)c(C)n1-c1ccccc1 (stereo not given)	0.67µM	?	?	0.71µM	i	0.56µM
CCOc1ccc(OCc2ccc(C(=O)O)o2)cc1	3.38µM	?	i	0.282µM	0.891µM	?
Cc1cc(=O)[nH]c(-c2ccc(C(F)(F)F)cc2)n1	i	i	i	i	nt	i
COc1ccccc1N1CCN(C(=O)CN2C(=O)COc3ccc(S(=O)(=O)N4CCC(C)CC4)cc32)CC1	i	nt	nt	nt	i	nt
C/C(=N\NC(=O)c1cccc(Br)c1)c1ccc(Br)cc1	i	i	i	i	i	i
COC(=O)c1cc(OC)c(OC)cc1NC(=O)c1cccc(OC)c1OC	i	i	i	i	i	i
COc1cccc(Cn2c(=O)cnc3cnc(N4CCOCC4)nc32)c1	nt	nt	nt	nt	i	nt
CCn1c(SCC(=O)Nc2ccc3c(c2)OCCO3)nnc1-c1cccnc1	23.9µM	i	i	i	nt	i
CNc1ccc(O)cc1	nt	nt	nt	nt	i	nt
SMILES	FLuc modulator	ELG1 genotox	p53 reactivator	Rab9 promoter act	SMN2 splice up	NPC1 prom act
CCCC(=O)Nc1cccc(NC(=O)c2ccc3c(c2)OCCO3)c1	9.5µM	?	i	i	13µM	i
CCc1ccccc1NS(=O)(=O)c1ccc2c(c1)OCC(C(=O)N1CCCC1)O2 (stereo not given)	i	nt	nt	nt	nt	nt
COc1ccc(OCC(=O)Nc2ccccc2O)cc1	21µM	9.2µM	i	?	i	i
O=S1(=O)N=C(Nc2ccc(N3CCOCC3)cc2)c2ccccc21	13µM	i	i	i	?	i
O=C(Nc1ccc(-c2nc3ccccc3o2)cc1)c1ccc2c(c1)OCO2	i	nt	nt	nt	i	nt
CCc1ccc(NC(=O)Nc2ccccc2OCc2cc(=O)n3ccccc3n2)cc1	0.213µM	nt	nt	nt	nt	nt
Cc1cccc(C)c1OCc1cc(C(=O)N2CC3C[C@@H]4CC2C[C@H](C3)C4)no1	?	i	i	1.58µM	nt	2µM
C=CCn1c(C)cc(C(=O)CSc2nc3ccccc3[nH]2)c1C	0.301µM	?	i	0.316µM	i	0.126µM
CC1CCN(c2nc(-c3ccc(C(C)(C)C)cc3)nc3ccccc23)CC1	5.4µM	nt	nt	nt	i	nt
Cn1cc(CCNC(=O)c2ccc3nc(Cc4ccccc4F)oc3c2)cn1	5.36µM	?	?	1.58µM	nt	2.51µM
N#CCc1nc(CSc2nc3ccccc3o2)cs1	23.9µM	?	i	?	i	?
COc1nc(-c2ccc(C)cc2)ccc1-c1noc(-c2ccco2)n1	19µM	?	i	?	i	?
COCCn1c(SCC(=O)Nc2cc(Cl)ccc2OC)nc2c([nH]c3ccccc32)c1=O	i	nt	nt	nt	nt	nt
CC(C)C[C@@H](CC(=O)N[C@@H](CCC(=O)O)CC(=O)O)NC(=O)[C@@H]1CNCC[C@H]1NC(=O)C[C@@H](NC(=O)C[C@H](Cc1c[nH]c2ccccc12)NC(=O)[C@@H]1CNCC[C@H]1N)C(C)C	nt	nt	nt	nt	i	nt
CCN1C(=O)[C@@H]2[C@@H](c3ccc(SC4CCCCC4)c(OC)c3)N3CCC[C@@]3(C(=O)OC)[C@@H]2C1=O	i	i	i	i	nt	i
CN(C)c1ccc(NC(=S)c2ccccn2)cc1	0.085µM	?	i	0.32µM	0.5µM	?
CS(=O)(=O)c1ccc(Cl)c(NC(=O)CCN2C(=O)C3CC=CCC3C2=O)c1 (stereo not given)	i	i	i	i	nt	i
Cc1ccc(-n2nnc3ccccc3c2=O)cc1C	i[2.3 µM]	?	?	3.5µM	14µM	?
CC(=O)NCc1cc(-c2ccc(Cl)cc2)no1	i	i	i	i	i	i
CCc1nnc(NC(=O)c2cccc(OC)c2)s1	8.49µM	?	?	3.16µM	15.8µM	3.16µM
CCCC(=O)NCc1nc2ccccc2n1C	i	i	i	i	i	i
O=C(O)COc1ccc(NC(=O)c2ccc(NC(=O)c3ccco3)cc2)cc1	?	i	i	i	i	i
O=C(N/N=C/c1c[nH]c2ccc(Br)cc12)c1ccncc1	i	i	i	i	i	i
CC(=O)c1c(CC(=O)O)[nH]n(-c2nc3ccccc3s2)c1=O	12µM	i	i	?	i	i
CCN=C1S/C(=C\c2ccc(-c3cccc(C(=O)O)c3)o2)C(=O)N1CC	0.757µM	1.64µM	i	0.398µM	3.55µM	0.631µM
SMILES	FLuc modulator	ELG1 genotox	p53 reactivator	Rab9 promoter act	SMN2 splice up	NPC1 prom act
O=C1c2ccccc2C(=O)C1c1ccncc1	3.38µM	3.16µM	?	0.501µM	7.94µM	1.26µM
Nn1c(Nc2ccccc2)nc2sc3c(c2c1=O)CCC3	9.53µM	?	i	i	i	i
CSc1nc(N)n2nc(-c3ccc(Cl)cc3)cc2n1	0.675µM	?	i	1.58µM	nt	2µM
CC(=O)Nc1ccc(C2NC(=O)c3ccccc3O2)cc1 (stereo not given)	i	i	i	i	nt	i
CC(=O)Nc1cccc(C(=O)/C=C/c2ccc(N(C)C)cc2)c1	2.7µM	?	?	i	i	i
CC(C)Oc1ccc(C(=O)Nc2ncn[nH]2)cc1	?	?	i	?	nt	?
Cc1cc(C(=O)CSc2nn(-c3ccccc3)c(=S)s2)c(C)n1Cc1ccco1	i	i	i	i	i	i
